Screening results deposited in PubChem BioAssay by several laboratories.
Rows were chosen to be rich in hits. Some 4.7% of all compounds tested hit in one or more screens of this group.
EBI2 block = EBI2 receptor antagonists, beta-arrestin recruitment, primary screen, cell-based, luminescence, 7a,25-OHC stimulation, uHTS. G-protein coupled receptor 183 (Homo sapiens), P32249. AID 651636, 2012. 0.81% of 360,000 active. 7a,25-OHC stimulated. inhibition, % at 5 µM; in the data active means inhibition above about 38%;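 further: enzyme fragment complementation signal reports receptor beta-arrestin coupling in cells; 0% = agonist plus DMSO wells and 100% = wells without agonist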
Target sequence (P32249 whole entry, looked up, the tested form may be a part): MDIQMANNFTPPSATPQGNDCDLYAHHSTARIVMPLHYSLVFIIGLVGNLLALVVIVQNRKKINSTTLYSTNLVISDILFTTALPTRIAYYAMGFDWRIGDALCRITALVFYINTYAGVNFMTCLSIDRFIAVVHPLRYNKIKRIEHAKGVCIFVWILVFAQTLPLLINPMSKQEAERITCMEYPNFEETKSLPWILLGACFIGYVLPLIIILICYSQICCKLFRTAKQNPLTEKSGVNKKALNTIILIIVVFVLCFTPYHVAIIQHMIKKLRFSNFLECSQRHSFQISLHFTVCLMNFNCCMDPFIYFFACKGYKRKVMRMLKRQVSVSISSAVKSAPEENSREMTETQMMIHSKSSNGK
tim23-1 inh = growth inhibitors of tim23-1 mutant yeast, primary screen, luminescence, uHTS. 1.3% of 330,000 active. inhibition, % at 20 µM. S. cerevisiae tim23-1 growth, BacTiter-Glo luminescence, 24 h;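 active means growth inhibition of the mutant yeast at or above 50%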;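 further: temperature-sensitive mutant grown at 25 °C; plate controls were DMSO-treated mutant yeast for no effect and medium wells lacking yeast for full effect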
PfHsp90 yeast 2 = growth inhibition of PfHsp90-expressing yeast, primary screen, antimalarial PfHsp90 inhibitor project, S. cerevisiae, BacTiter-Glo luminescence, single point, set 2 | BacTiter-Glo ATP, 48 h; yeast lacking PDR1 and PDR3 efflux regulators | inhibition, % at 9.4 µM | 0.32% of 310,000 active;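 active means every replicate shows inhibition above about 80%, whatever the replicate mean, limit read from the data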;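 further: 0% = DMSO neutral controls and 100% = 20 µM radicicol positive controls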
SKKanGAS inh = S. pyogenes SKKanGAS growth inhibitors in kanamycin, primary screen, streptokinase expression inhibitor project, SKKanGAS strain, BacTiter-Glo luminescence; AID 1662, 2009; 1.3% of 300,000 active; 6 h; inhibition, % at 7.5 µM;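 active means mean replicate score, as percent of positive control median, at least 50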;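 further: strain carries kanamycin resistance gene driven by streptokinase promoter and grows in 40 µg/ml kanamycin; loss of luminescence reflects streptokinase promoter inhibition or plain growth inhibition; 0% = median of DMSO wells and 100% = positive control at its reference dose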
tim10-1 inh = growth inhibitors of tim10-1 mutant yeast, primary screen, luminescence, uHTS. 2.2% of 330,000 active. AID 463190, 2010. S. cerevisiae tim10-1 ts strain growth, BacTiter-Glo, 24 h. inhibition, % at 20 µM;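 active means inhibition of at least 40%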;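 further: mutant grown at 25 °C; 0% = DMSO wells with yeast and 100% = wells holding no yeast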
TIM10 inh = growth inhibitors of isogenic TIM10 control yeast, primary screen, counter-screen for tim10-1 yeast inhibitor project, luminescence, uHTS; S. cerevisiae TIM10 strain growth, BacTiter-Glo luminescence, 24 h; inhibition, % at 10 µM; 1.4% of 330,000 active;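 active means inhibition of 40% or more at the single tested concentration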;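 further: wild-type TIM10 isogenic control strain grown at permissive 25 °C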
tim10-1 conf = growth inhibitors of tim10-1 mutant yeast, confirmation, single concentration, luminescence, S. cerevisiae; 56% of 7,400 active; inhibition, % at 20 µM; AID 463213, 2010; shares compounds with tim10-1 inh; S. cerevisiae tim10-1 ts strain growth, BacTiter-Glo, 24 h;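 active means inhibition of yeast growth at or above a set limit in either of two repeat tests at 20 µM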;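 further: tim10-1 mutant grown at permissive 25 °C to find synthetic lethal compounds; 0% = DMSO yeast wells and 100% = medium wells without yeast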
The depositor's hits bear a star; u = inconclusive; x = no result given.

SMILES	EBI2 block	tim23-1 inh	PfHsp90 yeast 2	SKKanGAS inh	tim10-1 inh	TIM10 inh	tim10-1 conf
COc1ccc(OCC(=O)N2N=C(C(F)F)CC2(O)C(F)F)cc1 (centres undefined)	-28	21	16	12	53*	2	43*
CCCc1ccc(-c2cc(NC(=O)CSc3nnc(N)s3)n(-c3ccccc3)n2)cc1	9	12	39	8	43*	19	11
CCc1ccc(CN(C)C(=O)c2cc(COc3cccc4cnccc34)on2)cc1	-4	40	-2	8	44*	17	2
CCCCOc1ccc(S(=O)(=O)NNC(=O)C2Cc3c(ccc4ccccc34)O2)cc1 (centres undefined)	-5	35	x	19	45*	19	25
C[C@@H]1CN([C@H](C)CO)C(=O)c2cc(Br)cnc2O[C@@H]1CN(C)C(=O)Nc1ccccc1	-10	x	x	x	x	x	x
Cc1ccc(CNC(=O)c2cc3c(s2)CS(=O)(=O)C3)cc1	6	-3	14	5	-10	-13	x
Cc1cc(N2CCCC2)nc(N2C3CCC2CC(O)(c2ccc(F)cc2)C3)n1 (centres undefined)	x	3	x	-2	0	12	x
COc1ccccc1-n1c(SCC(=O)Nc2cccc3ccccc23)nc(O)cc1=O	-1	17	-2	40	1	6	x
O=C(CO/N=C\c1ccccc1)Nc1ccccc1C(=O)N1CCOCC1	-2	3	-19	-3	14	6	x
CC1(C)SC(=S)N(NC(=O)Nc2ccccc2)C1N(O)C(=O)Nc1cccc2ccccc12 (centres undefined)	-4	31	-6	39	42*	14	24
CC1CC(C)CN(S(=O)(=O)c2ccc3c(c2)CC(C)N3C(=O)C2CCC2)C1 (centres undefined)	2	46	6	5	43*	21	12
Cc1csc(SCC(=O)NC(=O)NC2CCCC2)n1	-7	18	-5	6	12	17	x
O=C1c2ccccc2NC(c2ccc(-c3ccc(F)cc3)o2)N1O (centres undefined)	7	19	-11	x	5	-4	x
CCOc1ccc2cc(C#N)c(SCC(=O)N3CCOCC3)nc2c1	-6	23	x	-3	43*	13	27
COc1cc(C#Cc2c(-c3cncn3C)n(C)c3ccc(-c4ccc5[nH]ccc5c4)cc23)cc(OC)c1	39	19	-19	x	19	13	x
Cc1ccc(CNC(=O)C(=O)NCC2OCCCN2S(=O)(=O)c2ccc(F)cc2)cc1 (centres undefined)	9	3	-8	0	4	-3	x
O=C1CN(c2nc(-c3cccnc3)nc3sc4c(c23)CCCC4)CCN1	-2	-78	x	10	42*	30	15
COc1ccc(C(=O)NC(=S)Nc2ccccc2N2CCOCC2)cc1[N+](=O)[O-]	19	-1	-6	-3	6	2	x
O=[N+]([O-])c1ccc(Cn2cc(-c3cccc(C(F)(F)F)c3)nn2)cc1	5	49	-9	2	47*	20	32*
CCCC(=O)Nc1cc(-c2nnc(OC)c3ccccc23)ccc1N1CCCCC1	x	37	x	19	49*	39	26
O=C(CN(c1ccc(F)cc1)S(=O)(=O)c1ccccc1)NCCSC1CCCCC1	20	13	2	-10	-2	-1	x
Oc1c(C(Nc2nc3ccccc3s2)c2ccco2)ccc2cccnc12 (centres undefined)	0	40	131*	107*	43*	15	7
Cc1nc(N2CCC(C)CC2)c2c(C)c(C(=O)Nc3ccc4c(c3)OCCO4)sc2n1	1	40	11	-3	42*	17	12
Cc1ccc(CNC(=O)c2ccccc2NC(=O)C2=CSCCO2)cc1	11	24	-24	-1	40	18	18
Cc1cc([N+](=O)[O-])cnc1Sc1nccn1C	-21	2	3	-4	2	9	x
SMILES	EBI2 block	tim23-1 inh	PfHsp90 yeast 2	SKKanGAS inh	tim10-1 inh	TIM10 inh	tim10-1 conf
CCC(C)NC(=O)Nc1ccc(Br)cc1 (centres undefined)	-7	25	-10	-12	17	-9	x
CCOC(=O)C1(S(=O)(=O)c2ccccc2)CCN(Cc2ccc(Cl)cc2)CC1	10	43	23	0	48*	24	20
Cc1ccc(NC(=O)COC(=O)Cn2ccc(=O)[nH]c2=O)cc1C	4	-6	-5	x	-13	-5	x
O=C(Nc1ccc(S(=O)(=O)N2CCCCC2)cc1)c1ccc(F)cc1	-4	32	7	-3	49*	35	48*
Clc1ccccc1Nc1nnc(-c2ccncc2)s1	-2	42	66	34	40*	30	41*
CCOc1ccc(NCC(=O)Nc2ccc(Cl)cc2C)cc1	11	34	x	2	45*	17	20
COc1ccc(-c2ccnc3nc(Sc4ncc(C(F)(F)F)cc4Cl)nn23)cc1	9	46	5	1	51*	32	29
COc1ccc(Br)cc1[C@H]1[C@@H]2C=CCC[C@@]2(C)C(=O)N1Cc1ccccc1	12	6	-25	u	44*	7	37*
O=Cc1ccc(OCCCOc2cccc3cccnc23)cc1	3	36	-8	-13	39	14	x
CCC(Oc1ccccc1)C(=O)Nc1ncc([N+](=O)[O-])s1 (centres undefined)	-9	47	-42	9	42*	19	55*
CC1CN(c2ccc([N+](=O)[O-])c(NCCOc3ccccc3)c2)CC(C)N1 (centres undefined)	-2	18	2	1	25	12	x
COc1cc(C(=O)Nc2ccc(S(=O)(=O)N3CCCCC3C)cc2)cc(OC)c1OC (centres undefined)	9	26	2	2	46*	36	38*
COc1cccc(NC(=S)NC(=O)c2cncc(Br)c2)c1	2	45	-12	2	47*	37	7
CN(CC(=O)Nc1cccc(F)c1)C(=O)c1ccccc1Cc1ccccc1	6	24	-13	2	15	8	x
C=CCSc1nc2c(c(C3CC=CCC3)c1C#N)CCC2 (centres undefined)	13	35	-2	40	41*	17	60*
Clc1ccc2ncc(-c3nnnn3-c3ccccc3)c(-c3ccccc3)c2c1	5	48	-37	2	44*	30	36*
O=[N+]([O-])c1cccc(S(=O)(=O)c2ccc(NCCO)c([N+](=O)[O-])c2)c1	7	11	2	-15	11	20	x
